Test results published in PubChem BioAssay AID1053180 (Broad Institute, 2014).
About 20 (0.2%) of roughly 9,600 compounds were called active. Many of the other results were omitted from the sample, so actives are more common in it than they were. A number with no mark means an inactive call.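 How the source made its calls: active means highest normalized replicate activity of 15 or more, or at least half the replicates reach 15 or more; inactive means neither condition met.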

Assay: Pax4 mRNA upregulation in alpha cells – RT-PCR, mouse alpha TC1 cells, single point, primary screen (AID 1053180);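 further: Pax4 Ct normalized to GAPDH with activation seen as lower delta delta Ct; plate controls were plate neutral control wells for no effect and Pax4 plasmid positive control for full effect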
Details: Pax4 mRNA qPCR, 6 days, at 10 µM, hits give high values, 100% = Pax4 plasmid added at qPCR

| Compound | activation |
| --- | --- |
| CN1CCN(C(=O)C[C@H]2C[C@H]3c4cc(NS(C)(=O)=O)ccc4O[C@H]3[C@H](CO)O2)CC1 | 0% |
| Cc1noc(C)c1S(=O)(=O)N(C)C[C@H]1Oc2c(NS(=O)(=O)c3cn(C)cn3)cccc2C(=O)N([C@@H](C)CO)C[C@@H]1C | -0.005% |
| N#Cc1ccc(-c2ccc([C@@H]3[C@@H]4CN(Cc5cocn5)C[C@H]3N4)cc2)cc1 | 0.128% |
| O=C(c1ccccc1)N1CC(=O)N2[C@H](CO)[C@H](c3ccc(-c4ccccc4)cc3)[C@@H]2C1 | 0.0005% |
| CO[C@@H]1CN(C)C(=O)c2ccc(NC(=O)Nc3cc(F)ccc3F)cc2OC[C@H](C)N(C(=O)c2ccccn2)C[C@@H]1C | 0.0015% |
| CO[C@H]1CN(C)C(=O)c2cc(NC(=O)CC(F)(F)F)ccc2OC[C@@H](C)N(CC2CC2)C[C@@H]1C | -0.0005% |
| O=C(C[C@@H]1CC[C@H]2[C@@H](COC[C@@H](O)CN2C(=O)Cc2ccccc2)O1)NC1Cc2ccccc2C1 | 0.021% |
| C/C=C/c1ccc([C@@H]2[C@H](CO)N(C(C)=O)[C@H]2CNC(=O)c2ccccc2)cc1 | 0.0015% |
| C[C@H](NC(=O)C[C@H]1C=C[C@@H](NC(=O)c2cccnc2)[C@H](CO)O1)c1ccccc1 | 0.0005% |
| O=C(C[C@@H]1CC[C@@H]2[C@H](COC[C@@H](O)CN2Cc2cc(F)ccc2F)O1)NCc1ccc(Oc2ccccc2)cc1 | 0.098% |
| COc1ccc(NC(=O)N[C@H]2CC[C@@H](CCNC(=O)CN3CCOCC3)O[C@H]2CO)cc1 | 0.002% |
| CNC[C@H]1Oc2cc(C#Cc3ccccc3OC)ccc2S(=O)(=O)N([C@H](C)CO)C[C@@H]1C | 0.402% |
| O=C1Nc2ccccc2OCc2cn(nn2)CC[C@H]1Cc1ccc(-c2ccccc2)cc1 | 0.059% |
| C[C@H](NC(=O)C[C@@H]1C=C[C@H](NC(=O)c2cccnc2)[C@@H](CO)O1)c1ccccc1 | 0.001% |
| COc1ccc(S(=O)(=O)N(C)C[C@@H]2Oc3c(NC(=O)c4nc5ccccc5s4)cccc3C(=O)N([C@@H](C)CO)C[C@@H]2C)cc1 | -0.002% |
| O=C(C[C@@H]1CC[C@H](NC(=O)c2ccc3c(c2)OCO3)[C@@H](CO)O1)NCc1ccc(Oc2ccccc2)cc1 | 0.006% |
| Cc1ccc(S(=O)(=O)N2C[C@H]3[C@@H](c4ccccc42)[C@@H](CO)N3Cc2cccnc2)cc1 | 0.002% |
| O=C(C[C@@H]1C[C@@H]2c3cc(NC(=O)c4ccc5c(c4)OCO5)ccc3O[C@@H]2[C@H](CO)O1)NCCN1CCCCC1 | -0.001% |
| N#Cc1cccc(-c2ccc(C3[C@@H]4CNC[C@H]3N4)cc2)c1 (stereo not given in full) | 0.0045% |
| COc1cccc(-c2cccc(-c3nc(C(=O)O)cc4c3[C@H](CCO)N(S(=O)C(C)(C)C)C4)c2)c1 (stereo not given in full) | 0.001% |
| CCN1CC(=O)N2[C@@H](CO)[C@H](c3ccc(Br)cc3)[C@@H]2C1 | 0% |
| O=C(c1ccccn1)N1CC[C@@H]2[C@@H](CO)Nc3ccc(C#Cc4cccnc4)cc3[C@@H]21 | 0.001% |

| Compound | activation |
| --- | --- |
| C[C@@H]1CN([C@@H](C)CO)C(=O)c2c(c3ccccc3n2C)-c2ccccc2CO[C@H]1CN(C)C(=O)[C@H](Cc1ccccc1)N(C)C | 0.0095% |
| O=C(Nc1ccc(F)cc1)N1[C@@H]2CNc3ccccc3[C@@H]2[C@@H]1CO | 0.0065% |
| CCCC(=O)N1CC2(C1)CN(C(=O)c1ccc(F)cc1)[C@H](CO)c1[nH]c3cc(OC)ccc3c12 | 0.003% |
| CC[C@H]1C/C=C\C[C@@H](c2ccccc2)NC(=O)CCC(=O)N1 | -0.01% |
| C/C=C/c1ccc([C@H]2[C@@H](CO)N3C(=O)CN(Cc4ccc(F)cc4)C[C@H]23)cc1 | 0% |
| C[C@@H]1CCCCO[C@@H](CN(C)CC2CCCCC2)[C@H](C)CN([C@H](C)CO)C(=O)c2cc(NS(C)(=O)=O)ccc2O1 | -0.001% |
| C[C@@H]1CN([C@H](C)CO)C(=O)Cc2cc(NC(=O)C3CCCCC3)ccc2O[C@H]1CN(C)Cc1ccc(Cl)c(Cl)c1 | 0.389% |
| Cc1nn(C)cc1NC(=O)C[C@@H]1CC[C@@H]2[C@H](COc3ccc(NC(=O)c4cccc(F)c4)cc3C(=O)N2C)O1 | 0.0015% |
| C[C@H]1CN([C@@H](C)CO)C(=O)c2cc(NS(=O)(=O)c3ccc(F)cc3)ccc2O[C@H]1CN(C)C(=O)Nc1ccccc1 | 0.002% |
| O=C(C[C@H]1C[C@H]2c3cc(NS(=O)(=O)c4ccccc4)ccc3O[C@H]2[C@H](CO)O1)N1CCOCC1 | 0.0015% |
| CC(C)[C@@H]1CCc2cnnn2COC[C@H](Cc2ccccc2)NC1=O | -0.0175% |
| C/C=C/c1ccc([C@H]2[C@@H](CO)N3C(=O)CN(Cc4ccc(F)cc4)C[C@@H]23)cc1 | 86.9% (active) |
| COCCNC(=O)C[C@H]1C[C@@H]2c3cc(NC(=O)CN(C)C)ccc3O[C@@H]2[C@@H](CO)O1 | 0.003% |
| CN(C[C@@H]1[C@@H](c2ccccc2)[C@H](CO)N1CC1CC1)C(=O)c1ccc(F)cc1 | -0.002% |
| C[C@@H]1CN([C@@H](C)CO)C(=O)CCCn2nncc2CO[C@H]1CN(C)C(=O)c1cc(-c2ccccc2)on1 | 0.0055% |
| COc1ccc(C(=O)N2C[C@H]3[C@@H](c4ccccc42)[C@@H](CO)N3C(=O)Cc2ccccn2)cc1 | 0% |
| Cc1ccc(S(=O)(=O)N(C)C[C@@H]2OCCCC[C@@H](C)Oc3ccc(NC(=O)c4ccncc4)cc3C(=O)N([C@@H](C)CO)C[C@H]2C)cc1 | 0% |
| CN(C)C(=O)c1ccc(-c2ccc(C3[C@@H]4CN(Cc5ccccc5Cl)C[C@H]3N4)cc2)cc1 (stereo not given in full) | 0.0085% |
| CCC(=O)N1CC2(C1)CN(C(=O)c1cnccn1)[C@@H](CO)c1c2c2ccc(OC)cc2n1C | 0.0005% |
| CC(C)CN(C[C@H]1N[C@H](CO)[C@@H]1c1ccccc1)C(=O)C1CCCCC1 | 0% |
| COc1ccc2c3c(n(C)c2c1)[C@H](CO)N(C)CC31CN(S(=O)(=O)c2cccs2)C1 | 0.001% |
| N#C[C@@H]1[C@@H](c2ccccc2-c2cccc(F)c2)[C@H](CO)N1C(=O)C1CC1 | 0.0185% |

| Compound | activation |
| --- | --- |
| O=C(CN1CCOCC1)N1CC[C@@H]2[C@@H](CO)Nc3ccc(-c4ccccc4F)cc3[C@@H]21 | 0.001% |
| COCC(=O)N1[C@@H](C#N)[C@@H](c2ccccc2C2=CCCC2)[C@@H]1CO | 0.01% |
| C[C@@H]1CCCCO[C@H](CN(C)C(=O)Nc2ccc3c(c2)OCO3)[C@H](C)CN([C@H](C)CO)C(=O)c2cc(NS(=O)(=O)c3ccc(F)cc3)ccc2O1 | 0.0035% |
| CCCNC(=O)N1[C@H](CO)[C@@H](c2ccccc2-c2cccc(C)c2)[C@@H]1C#N | 0.0075% |
| C[C@H](CO)N1C[C@H](C)[C@@H](CN(C)Cc2ccc(-c3ccccc3)cc2)Oc2c(NS(C)(=O)=O)cccc2C1=O | -0.001% |
| CO[C@@H](CN(C)Cc1cc(F)ccc1F)[C@H](C)CN(C(=O)Nc1ccc(C(F)(F)F)cc1)[C@H](C)CO | 0.0205% |
| C[C@H]1CN([C@@H](C)CO)C(=O)Cc2cc(NS(=O)(=O)c3ccc(Cl)cc3)ccc2O[C@H]1CN(C)C(=O)Nc1ccc(C(F)(F)F)cc1 | -0.003% |
| C/C=C/c1ccc(C2[C@@H]3CN(S(=O)(=O)c4ccccc4F)C[C@H]2N3)cc1 (stereo not given in full) | 0.01% |
| C[C@H]1CNC(=O)[C@@H](Cc2ccc(C(F)(F)F)cc2)CCn2nncc2COC1 | 7.98% (active) |
| COc1ccc(S(=O)(=O)Nc2ccc3c(c2)CC(=O)N([C@H](C)CO)C[C@@H](C)[C@H](CN(C)Cc2ccc(C(=O)Nc4ccccc4N)cc2)O3)cc1 | 0.03% |
| CO[C@H]1CN(C)C(=O)c2cc(NC(=O)C3CCCCC3)ccc2OC[C@@H](C)N(C(=O)c2ccccc2)C[C@@H]1C | -0.0005% |
| COc1cccc(-c2cccc(-c3nc(C(=O)Nc4ccc(-c5ccccc5)cc4)cc4c3[C@@H](CCO)N(S(=O)C(C)(C)C)C4)c2)c1 (stereo not given in full) | 42.4% (active) |
| CN1c2ccc(-c3ccc(C#N)cc3)cc2[C@H]2[C@H](CCN2S(=O)(=O)c2ccc(F)cc2)[C@@H]1CO | 0.036% |
| CNC[C@H]1Oc2cc(C#Cc3ccccc3OC)ccc2S(=O)(=O)N([C@@H](C)CO)C[C@@H]1C | 0.371% |
| C[C@@H]1CCCCO[C@@H](CN(C)S(=O)(=O)c2ccc(F)cc2)[C@H](C)CN([C@@H](C)CO)C(=O)c2cc(N(C)C)ccc2O1 | 0.002% |
| O=C(C[C@H]1C[C@@H]2c3cc(NC(=O)NC4CCCC4)ccc3O[C@@H]2[C@@H](CO)O1)NCc1ccccc1F | 0.0035% |
| CO[C@H](CN(C)Cc1ccc2c(c1)OCO2)[C@H](C)CN(C(=O)Nc1ccc(F)cc1)[C@H](C)CO | 0.0005% |
| O=C(C[C@H]1CC[C@@H]2[C@H](COC[C@@H](O)CN2S(=O)(=O)c2cccc(Cl)c2)O1)N1CCOCC1 | 0% |
| COc1ccc2c3c(n(C)c2c1)[C@@H](CO)N(C)CC31CCN(C(=O)c2ccc3c(c2)OCO3)CC1 | 0.0125% |
| C[C@H](CO)N1C[C@H](C)[C@@H](CN(C)C(=O)c2ccc3ccn(C)c3c2)OCc2cnnn2CCCC1=O | 0.0015% |
| N#C[C@@H]1[C@@H](c2ccccc2-c2ccccc2F)[C@@H](CO)N1C(=O)Cc1ccccc1 | 0.0105% |
